Data as given in the supplement of paper PMC10849652.
Of roughly 7,900 targets only a part is listed; those with a hit were picked by preference. About 0.6% of all pairs of compound and target were hits. Unmarked numbers belong to inactive results.

Compound: c1cn2cc(-c3ccc4cn[nH]c4c3)nc(Nc3ccc(N4CCOCC4)cc3)c2n1 [entospletinib]
Assay: log2 fold change, soluble protein after heating vs DMSO (PISA); higher = thermal stabilisation; K562 cells, 10 uM, 30 min; active = over 0.2 and 3.5 SD of the protein, either way, in both replicates (recomputed)
Method in brief: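 Values are thermal stability changes relative to control samples and are taken from duplicates. They are stated as log2 fold changes. Before quantification by TMTpro 16plex LC-MS/MS with equalised channel sums, K562 cells at 2×10^6 cells/mL were treated with 10 μM compound for 30 min, heated in aliquots for 3 min across 48°C-58°C, pooled, extracted in PBS with 0.5% NP-40 at 4°C, and centrifuged at 21,000xg for 90 min to give the soluble supernatant.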

Chain of UniProt P06493 (P06493 whole entry, looked up): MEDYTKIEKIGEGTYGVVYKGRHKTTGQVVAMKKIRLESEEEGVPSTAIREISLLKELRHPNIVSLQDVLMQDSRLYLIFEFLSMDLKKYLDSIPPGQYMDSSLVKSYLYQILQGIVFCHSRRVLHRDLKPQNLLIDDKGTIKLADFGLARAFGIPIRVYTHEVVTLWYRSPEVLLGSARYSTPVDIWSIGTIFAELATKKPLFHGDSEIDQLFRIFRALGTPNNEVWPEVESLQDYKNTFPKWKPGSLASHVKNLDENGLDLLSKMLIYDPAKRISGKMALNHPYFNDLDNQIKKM
Chain of UniProt Q7KZN9 (Q7KZN9 whole entry, looked up): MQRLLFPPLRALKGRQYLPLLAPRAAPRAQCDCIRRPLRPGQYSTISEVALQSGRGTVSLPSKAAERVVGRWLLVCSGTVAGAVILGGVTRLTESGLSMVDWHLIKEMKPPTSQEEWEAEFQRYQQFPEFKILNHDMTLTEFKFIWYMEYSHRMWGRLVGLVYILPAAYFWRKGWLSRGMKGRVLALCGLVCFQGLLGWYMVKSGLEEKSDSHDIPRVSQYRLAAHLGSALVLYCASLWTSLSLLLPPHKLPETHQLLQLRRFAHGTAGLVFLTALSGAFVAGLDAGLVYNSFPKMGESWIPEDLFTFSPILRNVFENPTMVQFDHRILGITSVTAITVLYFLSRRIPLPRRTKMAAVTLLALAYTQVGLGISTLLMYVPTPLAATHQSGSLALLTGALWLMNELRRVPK
Chain of UniProt Q15417 (Q15417 whole entry, looked up): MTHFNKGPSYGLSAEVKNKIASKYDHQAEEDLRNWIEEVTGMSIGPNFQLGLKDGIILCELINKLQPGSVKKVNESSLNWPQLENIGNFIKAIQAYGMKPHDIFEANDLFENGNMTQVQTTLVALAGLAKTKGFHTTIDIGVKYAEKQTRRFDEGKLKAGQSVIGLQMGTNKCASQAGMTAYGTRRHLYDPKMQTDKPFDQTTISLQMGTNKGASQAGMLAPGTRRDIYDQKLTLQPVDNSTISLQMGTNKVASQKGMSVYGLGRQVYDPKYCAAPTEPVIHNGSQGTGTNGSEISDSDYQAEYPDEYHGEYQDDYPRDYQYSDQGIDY
Chain of UniProt P30281 (P30281 whole entry, looked up): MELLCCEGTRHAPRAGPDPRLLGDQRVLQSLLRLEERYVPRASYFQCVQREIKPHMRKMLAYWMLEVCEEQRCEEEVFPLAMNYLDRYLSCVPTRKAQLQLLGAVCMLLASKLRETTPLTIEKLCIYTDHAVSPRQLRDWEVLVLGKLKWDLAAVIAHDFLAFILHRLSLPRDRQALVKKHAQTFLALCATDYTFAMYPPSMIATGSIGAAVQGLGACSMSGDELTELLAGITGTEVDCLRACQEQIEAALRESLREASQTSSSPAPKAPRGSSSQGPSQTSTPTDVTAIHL
Chain of UniProt Q9NXV6 (Q9NXV6 whole entry, looked up): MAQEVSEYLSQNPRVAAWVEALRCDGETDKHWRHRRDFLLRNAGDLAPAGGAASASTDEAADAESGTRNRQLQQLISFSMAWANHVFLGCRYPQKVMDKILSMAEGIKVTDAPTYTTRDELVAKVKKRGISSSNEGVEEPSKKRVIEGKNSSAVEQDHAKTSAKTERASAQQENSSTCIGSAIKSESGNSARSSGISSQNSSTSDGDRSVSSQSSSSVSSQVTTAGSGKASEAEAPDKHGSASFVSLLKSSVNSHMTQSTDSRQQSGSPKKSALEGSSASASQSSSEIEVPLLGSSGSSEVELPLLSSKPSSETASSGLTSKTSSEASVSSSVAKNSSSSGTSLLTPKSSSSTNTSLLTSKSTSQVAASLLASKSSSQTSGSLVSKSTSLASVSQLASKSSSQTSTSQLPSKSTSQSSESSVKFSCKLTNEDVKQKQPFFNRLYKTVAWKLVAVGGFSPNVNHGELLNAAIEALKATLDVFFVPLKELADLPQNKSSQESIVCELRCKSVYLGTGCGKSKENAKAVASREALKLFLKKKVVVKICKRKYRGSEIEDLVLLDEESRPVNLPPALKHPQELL
Chain of UniProt Q9Y5P4 (Q9Y5P4 whole entry, looked up): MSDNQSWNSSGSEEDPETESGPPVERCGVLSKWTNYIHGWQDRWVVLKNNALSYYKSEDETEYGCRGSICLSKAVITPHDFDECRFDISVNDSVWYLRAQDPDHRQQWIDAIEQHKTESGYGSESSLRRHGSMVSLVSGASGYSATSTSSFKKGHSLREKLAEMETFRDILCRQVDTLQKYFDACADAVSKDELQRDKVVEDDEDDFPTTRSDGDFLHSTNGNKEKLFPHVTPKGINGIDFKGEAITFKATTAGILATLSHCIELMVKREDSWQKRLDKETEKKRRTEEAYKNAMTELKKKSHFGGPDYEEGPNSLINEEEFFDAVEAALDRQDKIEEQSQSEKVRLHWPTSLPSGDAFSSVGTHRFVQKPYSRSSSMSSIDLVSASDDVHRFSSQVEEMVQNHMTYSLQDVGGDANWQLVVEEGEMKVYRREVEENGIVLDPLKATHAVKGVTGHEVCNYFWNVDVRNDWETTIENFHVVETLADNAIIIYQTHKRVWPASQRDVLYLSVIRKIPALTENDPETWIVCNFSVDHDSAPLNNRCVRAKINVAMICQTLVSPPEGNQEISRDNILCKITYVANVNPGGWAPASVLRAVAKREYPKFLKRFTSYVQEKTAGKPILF
Chain of UniProt O75794 (O75794 whole entry, looked up): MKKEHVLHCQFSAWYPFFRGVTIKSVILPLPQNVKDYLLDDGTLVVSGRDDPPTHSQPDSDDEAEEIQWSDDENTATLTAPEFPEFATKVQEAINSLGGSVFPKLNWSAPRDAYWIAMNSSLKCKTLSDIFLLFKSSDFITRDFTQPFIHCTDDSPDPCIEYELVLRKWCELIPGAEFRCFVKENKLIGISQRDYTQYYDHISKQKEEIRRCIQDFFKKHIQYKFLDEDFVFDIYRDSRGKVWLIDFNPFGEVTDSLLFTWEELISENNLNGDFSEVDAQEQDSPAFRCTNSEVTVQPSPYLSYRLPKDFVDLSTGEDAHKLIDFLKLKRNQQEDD
Chain of UniProt O15234 (O15234 whole entry, looked up): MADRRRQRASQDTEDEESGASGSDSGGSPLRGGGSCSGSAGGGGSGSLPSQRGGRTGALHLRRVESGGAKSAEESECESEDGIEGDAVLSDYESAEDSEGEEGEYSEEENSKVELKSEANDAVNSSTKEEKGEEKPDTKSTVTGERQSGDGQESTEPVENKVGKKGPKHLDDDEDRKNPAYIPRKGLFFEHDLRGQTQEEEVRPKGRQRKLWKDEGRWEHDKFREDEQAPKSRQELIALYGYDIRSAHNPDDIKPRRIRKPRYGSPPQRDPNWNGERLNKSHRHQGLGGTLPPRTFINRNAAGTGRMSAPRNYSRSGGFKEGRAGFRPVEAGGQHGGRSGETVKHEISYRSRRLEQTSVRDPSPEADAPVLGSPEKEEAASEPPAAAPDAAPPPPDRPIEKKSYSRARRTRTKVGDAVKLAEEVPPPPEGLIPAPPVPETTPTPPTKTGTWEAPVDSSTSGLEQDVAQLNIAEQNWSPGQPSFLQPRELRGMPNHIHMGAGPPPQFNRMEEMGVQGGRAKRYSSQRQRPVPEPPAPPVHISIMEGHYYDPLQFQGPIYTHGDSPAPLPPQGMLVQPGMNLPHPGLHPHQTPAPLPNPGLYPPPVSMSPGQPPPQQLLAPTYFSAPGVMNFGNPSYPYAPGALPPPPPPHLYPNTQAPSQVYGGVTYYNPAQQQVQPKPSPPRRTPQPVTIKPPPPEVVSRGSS
Chain of UniProt O43405 (O43405 whole entry, looked up): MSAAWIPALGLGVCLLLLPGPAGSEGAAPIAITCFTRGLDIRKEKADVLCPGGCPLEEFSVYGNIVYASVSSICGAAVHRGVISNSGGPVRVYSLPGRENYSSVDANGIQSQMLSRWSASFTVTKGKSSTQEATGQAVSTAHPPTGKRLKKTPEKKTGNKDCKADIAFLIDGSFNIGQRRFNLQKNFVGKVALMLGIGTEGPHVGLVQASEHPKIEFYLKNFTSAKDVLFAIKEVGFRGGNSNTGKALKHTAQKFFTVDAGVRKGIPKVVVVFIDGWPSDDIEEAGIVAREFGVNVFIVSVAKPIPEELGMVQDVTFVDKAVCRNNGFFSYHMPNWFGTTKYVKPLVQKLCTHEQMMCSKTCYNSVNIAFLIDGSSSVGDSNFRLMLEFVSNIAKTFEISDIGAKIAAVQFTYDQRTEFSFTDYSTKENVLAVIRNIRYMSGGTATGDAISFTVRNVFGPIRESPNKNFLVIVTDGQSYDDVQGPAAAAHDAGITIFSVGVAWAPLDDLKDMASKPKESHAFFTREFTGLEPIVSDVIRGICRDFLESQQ
Chain of UniProt Q6NZI2 (Q6NZI2 whole entry, looked up): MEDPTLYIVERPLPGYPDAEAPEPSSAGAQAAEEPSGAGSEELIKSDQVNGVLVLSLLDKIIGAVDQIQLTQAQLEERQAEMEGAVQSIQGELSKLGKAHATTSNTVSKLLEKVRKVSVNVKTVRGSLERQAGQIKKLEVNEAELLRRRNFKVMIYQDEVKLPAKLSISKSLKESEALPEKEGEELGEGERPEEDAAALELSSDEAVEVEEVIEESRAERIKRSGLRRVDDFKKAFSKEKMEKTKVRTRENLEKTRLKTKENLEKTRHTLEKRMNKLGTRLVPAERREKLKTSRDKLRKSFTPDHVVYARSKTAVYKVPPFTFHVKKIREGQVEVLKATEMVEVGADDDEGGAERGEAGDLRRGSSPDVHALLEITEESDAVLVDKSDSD
Chain of UniProt P60033 (P60033 whole entry, looked up): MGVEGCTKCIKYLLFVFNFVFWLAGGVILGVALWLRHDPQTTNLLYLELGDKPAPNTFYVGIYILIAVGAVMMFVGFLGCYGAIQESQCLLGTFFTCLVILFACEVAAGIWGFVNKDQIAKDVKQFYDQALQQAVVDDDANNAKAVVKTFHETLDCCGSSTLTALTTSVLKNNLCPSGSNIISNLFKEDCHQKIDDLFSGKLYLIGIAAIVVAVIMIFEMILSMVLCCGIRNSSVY
Chain of UniProt Q8NHZ8 (Q8NHZ8 whole entry, looked up): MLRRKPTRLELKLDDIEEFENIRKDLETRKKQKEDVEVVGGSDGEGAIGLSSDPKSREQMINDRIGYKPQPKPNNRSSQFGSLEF
Chain of UniProt P15954 (P15954 whole entry, looked up): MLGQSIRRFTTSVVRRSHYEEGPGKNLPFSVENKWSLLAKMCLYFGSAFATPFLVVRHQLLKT

| Target | log2 fold change |
| --- | --- |
| CDK5 (UniProt Q00535) | -0.022 |
| CDKN2AIP (UniProt Q9NXV6) | -0.014 |
| CDC42EP1 (UniProt Q00587) | -0.089 |
| CLSPN (UniProt Q9HAW4) | 0.057 |
| CERS2 (UniProt Q96G23) | -0.018 |
| CCAR1 (UniProt Q8IX12) | -0.015 |
| CLN3 (UniProt Q13286) | 0.065 |
| CSE1L (UniProt P55060) | -0.003 |
| CASP8 isoform 9 (UniProt Q14790) | 0.005 |
| CSTF2 (UniProt P33240) | 0.022 |
| CLASP2 isoform 3 (UniProt O75122) | -0.046 |
| CDC123 (UniProt O75794) | -0.081 |
| CBX1 (UniProt P83916) | 0.066 |
| CAVIN1 (UniProt Q6NZI2) | 0.076 |
| CD53 (UniProt P19397) | 0.073 |
| CSK (UniProt P41240) | 0.013 |
| CASC3 (UniProt O15234) | 0.485 (active) |
| CKB (UniProt P12277) | 0.063 |
| COX15 (UniProt Q7KZN9) | -0.169 |
| CLCN5 isoform 2 (UniProt P51795) | -0.014 |
| CIR1 (UniProt Q86X95) | 0.024 |
| CRK (UniProt P46108) | -0.022 |
| CNN3 (UniProt Q15417) | -0.022 |
| CDK1 (UniProt P06493) | -0.024 |
| CNOT2 (UniProt Q9NZN8) | -0.012 |
| CORO2A (UniProt Q92828) | 0.078 |

| Target | log2 fold change |
| --- | --- |
| CERT isoform 3 (UniProt Q9Y5P4) | 0.019 |
| COMMD2 (UniProt Q86X83) | 0.015 |
| CPSF3 (UniProt Q9UKF6) | 0 |
| CCAR2 isoform 2 (UniProt Q8N163) | -0.014 |
| CCND3 (UniProt P30281) | -0.154 |
| CDAN1 (UniProt Q8IWY9) | 0.023 |
| COMT (UniProt P21964) | 0.017 |
| CEP128 (UniProt Q6ZU80) | -0.064 |
| CA8 (UniProt P35219) | 0.094 |
| COCH (UniProt O43405) | -0.012 |
| CCDC167 (UniProt Q9P0B6) | 0.034 |
| CDC26 (UniProt Q8NHZ8) | 0.023 |
| CSTF3 (UniProt Q12996) | -0.064 |
| CDK9 isoform 2 (UniProt P50750) | 0.012 |
| CHCHD1 (UniProt Q96BP2) | -0.004 |
| CHP1 (UniProt Q99653) | 0.044 |
| CCDC57 (UniProt Q2TAC2) | -0.044 |
| COX7C (UniProt P15954) | -0.074 |
| CEMIP2 (UniProt Q9UHN6) | 0.04 |
| CALCOCO2 isoform 4 (UniProt Q13137) | 0.005 |
| CLPTM1L (UniProt Q96KA5) | -0.025 |
| CA1 (UniProt P00915) | 0.018 |
| CPQ (UniProt Q9Y646) | 0.011 |
| CDK8 (UniProt P49336) | -0.037 |
| CLCN7 (UniProt P51798) | -0.007 |
| CLCN3 isoform 2 (UniProt P51790) | -0.039 |

| Target | log2 fold change |
| --- | --- |
| CDK17 isoform 2 (UniProt Q00537) | 0.067 |
| COPS3 isoform 2 (UniProt Q9UNS2) | 0.135 |
| CFAP36 isoform 2 (UniProt Q96G28) | 0.116 |
| COX5B (UniProt P10606) | 0.005 |
| CNOT1 (UniProt A5YKK6) | 0.014 |
| CIT isoform 4 (UniProt O14578) | -0.168 |
| CCNT1 (UniProt O60563) | 0.038 |
| CDK19 (UniProt Q9BWU1) | -0.013 |
| CHPT1 (UniProt Q8WUD6) | 0.047 |
| CRTC2 (UniProt Q53ET0) | -0.038 |
| COASY isoform 2 (UniProt Q13057) | -0.076 |
| CD63 (UniProt P08962) | -0.049 |
| CASP7 isoform 3 (UniProt P55210) | 0 |
| CDK5RAP1 (UniProt Q96SZ6) | 0.03 |
| CCNK isoform 4 (UniProt O75909) | 0.037 |
| CLINT1 (UniProt Q14677) | 0.16 |
| CHAMP1 (UniProt Q96JM3) | 0.002 |
| CD81 (UniProt P60033) | 0.019 |
| CRYM-AS1 (UniProt A6NIL9) | -0.459 |
| CEPT1 (UniProt Q9Y6K0) | 0.033 |
| CASP3 (UniProt P42574) | 0.044 |
| CCNH (UniProt P51946) | -0.019 |
| CETN2 (UniProt P41208) | 0.057 |
| CSNK1A1 (UniProt P48729) | 0.009 |
